Source: PubChem
MOR-DOR inv ag-1 = inverse agonists of MOR-DOR heterodimerization, primary screen, cell-based, luminescence; actives 0.21% (n = 340,000); cell-based MOR-DOR heterodimer luminescence, inverse agonism; Mu-type opioid receptor (Homo sapiens) + Delta-type opioid receptor (Homo sapiens), …; inhibition, % at 9.3 µM; in the data active means inhibition above about 22%, passing the limit was not always enough;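 further: 0% = cells with DMSO and 100% = wells without cells with DMSO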
Target sequence (P35372 whole entry, looked up): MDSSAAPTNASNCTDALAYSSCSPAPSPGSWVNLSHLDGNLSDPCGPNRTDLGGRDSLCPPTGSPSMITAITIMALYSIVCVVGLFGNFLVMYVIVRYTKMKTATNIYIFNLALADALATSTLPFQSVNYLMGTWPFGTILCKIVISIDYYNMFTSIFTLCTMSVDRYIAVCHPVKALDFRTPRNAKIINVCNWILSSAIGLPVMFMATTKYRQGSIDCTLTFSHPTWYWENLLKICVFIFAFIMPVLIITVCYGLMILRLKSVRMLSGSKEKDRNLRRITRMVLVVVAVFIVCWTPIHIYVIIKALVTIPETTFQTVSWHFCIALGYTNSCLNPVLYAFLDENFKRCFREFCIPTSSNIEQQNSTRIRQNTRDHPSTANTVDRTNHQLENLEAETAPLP
Target sequence (P41143 whole entry, looked up): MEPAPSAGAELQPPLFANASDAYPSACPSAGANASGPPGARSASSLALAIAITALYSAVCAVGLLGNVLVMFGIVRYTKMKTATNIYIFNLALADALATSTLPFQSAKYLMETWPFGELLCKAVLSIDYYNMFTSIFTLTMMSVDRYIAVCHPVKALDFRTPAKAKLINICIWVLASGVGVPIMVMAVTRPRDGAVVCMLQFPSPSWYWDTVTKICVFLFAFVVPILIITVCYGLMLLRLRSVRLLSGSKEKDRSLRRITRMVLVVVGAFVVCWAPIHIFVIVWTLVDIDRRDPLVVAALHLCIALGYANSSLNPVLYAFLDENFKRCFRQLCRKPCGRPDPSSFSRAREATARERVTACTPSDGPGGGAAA
HTR5A ag = HTR5A agonists in luminescence cell assay, primary screen, counter-screen for OPRM1-OPRD1 heterodimer agonist project, full-deck HTS; 5-hydroxytryptamine receptor 5A (Homo sapiens), P47898; cell-based; activation, % at 9.3 µM; actives 0.61% (n = 340,000); AID 504692, 2011; in the data active means activation mostly above about 9.5%, no sharp cut-off; inactive means mostly below about 7.6%;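 further: 0% = cells with vehicle only and 100% = reference agonist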
OPRM1-OPRD1 ag = agonists of OPRM1-OPRD1 heterodimerization, primary screen, cell-based, luminescence; cells; activation, % at 9.3 µM; actives 0.3% (n = 340,000); Mu-type opioid receptor (Homo sapiens) + Delta-type opioid receptor (Homo sapiens), …; in the data active means activation above about 18%;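 further: 0% = vehicle-treated cells and 100% = reference agonist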
HTR5A inv ctr = HTR5A inverse agonists in luminescence cell assay, primary screen, counter-screen for OPRM1-OPRD1 heterodimer inverse agonist project, full-deck HTS; HTR5A cell line, inverse agonism; inhibition, % at 9.3 µM; actives 0.083% (n = 340,000); 5-hydroxytryptamine receptor 5A (Homo sapiens), P47898; in the data active means inhibition mostly above about 23%, no sharp cut-off; inactive means mostly below about 18%;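 further: 0% = cells with DMSO and 100% = no-cell wells with DMSO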
MOR-DOR inv ag-2 = inverse agonists of MOR-DOR heterodimerization, counter-screen for HTR5A inverse agonist project, cell-based, luminescence; U2OS counter-screen cells, complementation luminescence; AID 504912, 2011; 190 tested, under 10 active; shares compounds with HTR5A inv ctr; inhibition, % at 9.3 µM;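 further: 0% = cells with DMSO and 100% = wells without cells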
HTR5A inv confrm = HTR5A inverse agonists, retest of hits, confirmation, cell-based, luminescence. 190 tested, under 10 active. HTR5A-expressing cells, inverse agonism. shares compounds with HTR5A inv ctr. inhibition, % at 9.3 µM;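 further: 0% = cells with DMSO and 100% = no cells with DMSO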
Active calls of the source: *; i = inactive; x = not tested or not shown. This is a sample that favours compounds with a hit; in the whole collection about 1.1% have one here. Unless noted, how the calls were made is not given here.

SMILES	MOR-DOR inv ag-1	HTR5A ag	OPRM1-OPRD1 ag	HTR5A inv ctr	MOR-DOR inv ag-2	HTR5A inv confrm
O=C(NCc1nnc(SCC(=O)N2CCCC2)o1)c1ccccc1	11.8	-17.8	-2.9	45.5*	i	-98.7
Cc1ccc(S(=O)(=O)N2CCN(C(=O)COC(=O)/C=C/c3cccc([N+](=O)[O-])c3)CC2)c(C)c1	16.5	-4.0	-4.1	-16.1	x	x
Cc1cc(C)nc(N/N=C/c2cc(Br)ccc2O)n1	-11.0	-11.3	2.0	32.5*	22.6	2.7
CC(C)(C)C1CCC(=NNc2nc3ccccc3[nH]2)CC1 (stereo unspecified)	6.8	-0.6	-1.2	1.5	x	x
Nc1cc2c(cc1Br)-c1ccccc1C2=NO	-10.3	6.2	2.0	-24.2	x	x
COCCCNC(=O)c1cc(C(=O)c2ccccc2Br)c[nH]1	2.2	-25.8	-0.4	70.8*	-37.5	-22.9
COc1ccccc1-c1nnc(NC(=O)CCS(=O)(=O)c2ccccc2)o1	13.2	-1.1	-2.4	39.5*	-7.6	2.2
OC(CNC1Cc2ccccc2C1)COc1ccc(Cl)cc1 (stereo unspecified)	-8.8	-3.6	1.8	-13.9	x	x
Cc1ccc(N2CC(C(=O)OCC(=O)c3ccc(F)cc3)CC2=O)cc1 (stereo unspecified)	3.3	-2.9	-0.4	7.7	x	x
CCOc1ccc(NC(=S)NC(=O)c2c(Br)cnn2C)c([N+](=O)[O-])c1	1.7	0.3	-0.2	36.2*	-10.7	-7.5
Cc1cc(O)c(NC(=S)NC(=O)c2ccc(-c3ccc(Cl)cc3)o2)cc1C	22.8	-29.5	-4.6	64.8*	-138.9	-9.9
O=C(CN1CCN(S(=O)(=O)c2ccc(Cl)cc2)CC1)NC1CCCC1	3.1	0.0	-0.8	0.0	x	x
CCN(CC)CCn1c(O)c(N=O)c2ccccc21	1.3	0.9	-0.2	-8.2	x	x
NC(=NCc1ccccc1)C(N=Nc1ccccc1)C(=O)NCc1ccccc1 (stereo unspecified)	7.0	-7.6	-1.4	29.5*	-81.9	-2.4
CN1CCN(c2ncnc3c2c(-c2ccccc2)cn3-c2ccc(F)cc2)CC1	27.0	-15.8	-5.7	39.1*	i	-35.8
CN(CCO)c1ccc(-c2nn(C)c(=O)c3ccccc23)cc1[N+](=O)[O-]	7.4	3.0	-1.4	13.6	x	x
CCCN(CC(=O)Nc1ccccc1C)C(=O)c1ccc(-c2ccc(C(C)=O)cc2)o1	13.7	-4.5	-2.5	42.6*	-60.0	-7.6
O=C(Nc1ccc(Nc2ccccc2)cc1)c1c(Cl)cccc1Cl	-0.5	-1.6	0.1	27.6	x	x
CC(=O)c1ccc(C(=O)N2CCC(n3nccc3NC(=O)C3CC3)CC2)cc1	5.5	1.8	-1.7	10.9	x	x
CC(=O)Nc1cccc(-c2csc(Nc3ccc(Cl)cn3)n2)c1	7.0	-1.1	-1.3	7.3	x	x
CN(C)c1ccc2nc3c(=O)[nH]c(=O)nc-3n(CC(O)C(O)C(O)CO)c2c1 (stereo unspecified)	29.1	-9.1	-5.7	33.2*	17.5	85.4*
Cc1ccc(S(=O)(=O)N2CCOCC2)cc1NC(=O)COC(=O)Cc1cccs1	18.4	6.1	-3.8	0.1	x	x
CC(C)Cn1c(-c2ccc(Br)cc2)c[nH]c1=S	2.1	-28.4	-0.4	81.2*	-109.8	0.8
Brc1ccc(-c2nnc(-c3ccccc3Br)o2)cc1	-16.1	7.5	2.8	39.6*	-49.1	-7.2
CN1C2CCC1CC(N(CCc1ccccc1)C(=O)c1ccc(Cl)cc1)C2 (stereo unspecified)	-10.8	2.2	2.3	-8.5	x	x
SMILES	MOR-DOR inv ag-1	HTR5A ag	OPRM1-OPRD1 ag	HTR5A inv ctr	MOR-DOR inv ag-2	HTR5A inv confrm
CCOC(=O)c1c(N)n(C2CC(C)(C)NC(C)(C)C2)c2nc3ccccc3nc12	17.9	2.8	-3.2	37.3*	-15.1	1.2
COc1ccc(C(=O)C(C)OC(=O)c2nc3nccc(C)n3n2)cc1 (stereo unspecified)	6.7	-2.6	-1.6	6.3	x	x
COc1ccccc1NS(=O)(=O)c1cccc(C(=O)N/N=C/c2ccc(C)o2)c1	4.4	7.3	-0.8	-0.2	x	x
CC1CCCC(NC(=O)COC(=O)[C@@H](NC(=O)c2ccco2)C(C)C)C1C (stereo partly specified)	11.2	-3.3	-1.7	8.1	x	x
CCC(C)[C@H](NC(=O)[C@@H]1Cc2c([nH]c3ccccc23)C2c3ccccc3C(=O)N21)C(=O)NCC1CCCO1 (stereo partly specified)	1.9	3.4	-0.4	24.4	x	x
Cc1ccc2sc(N(CCCN(C)C)C(=O)c3ccc(S(=O)(=O)N4CCOCC4)cc3)nc2c1C	15.2	0.1	-2.9	-0.2	x	x
O=[N+]([O-])c1ccc(N/N=C/c2ccc(O)c(O)c2O)c(S(=O)(=O)N2CCOCC2)c1	3.6	-10.2	-0.6	26.7*	7.8	5.1
O=C(OCC(=O)N1CCCc2ccccc21)c1cc(Cl)ccc1O	-43.6	-0.6	8.1	20.6	x	x
O=C1CCC[C@@H]2C[C@@]3(C[C@@H]4CCN1[C@H]24)Nc1cc([N+](=O)[O-])ccc1NC3=NC1CCCCC1	16.3	-2.3	-2.9	35.4*	-24.3	-12.9
N#CCSc1nnc(-c2ccc3c(c2)OCO3)o1	10.2	-9.5	-1.8	24.8*	-4.3	0.8
COc1ccc(CN(C(=O)c2oc3ccc(F)cc3c2C)C2CCS(=O)(=O)C2)cc1 (stereo unspecified)	-8.6	-0.9	1.6	3.5	x	x
N#CCCN(/N=C/c1cccnc1)C1=NS(=O)(=O)c2ccccc21	10.6	0.3	-1.7	34.3*	-301.9	5.1
CCn1c(-c2ccc(-c3ccccc3)cc2)c[nH]c1=S	-0.1	-10.1	0.0	33.4*	-309.1	-11.1
CCN(c1ccccc1)S(=O)(=O)c1ccc(C(=O)NCC(c2cccs2)N(C)C)cc1 (stereo unspecified)	5.7	-2.5	-1.2	6.2	x	x
N#CC(C#N)=C(N)/C(C#N)=C/c1cc(O)c(O)c(O)c1	-3.9	-8.4	0.7	29.9*	20.0	1.3
CCO[C@@H]1OC(C(=O)N2CCN(Cc3ccccc3)CC2)=C[C@H](c2ccc(C(F)(F)F)cc2)[C@H]1CCCO	-21.4	-3.5	3.9	9.0	x	x
CN(C)S(=O)(=O)c1ccc(Cl)c(C(=O)OCC(=O)NC(=O)NC2CCCC2)c1	-8.2	1.1	2.1	96.2*	-16.5	13.6
Cc1sc(NC(=O)CS(=O)(=O)c2ccccc2)c(C#N)c1C	4.7	-15.9	-0.7	41.4*	-15.3	-8.4
Cc1ccccc1Nc1nc(N)nc(COC(=O)[C@@H](NC(=O)c2c(F)cccc2F)C(C)C)n1	-3.8	-0.5	0.7	-1.9	x	x
S=c1[nH]cc(-c2ccc(Cl)cc2)n1Cc1ccccc1	-78.5	-11.3	14.8	30.8*	-222.6	-29.8
CC(C)C[C@@H](C(=O)NCc1ccco1)N1C(=O)N2CCc3c([nH]c4ccccc34)[C@@]2(C)C1=O	7.5	2.5	-1.4	-52.2	x	x
O=[N+]([O-])c1ccc(N/N=C/c2cccc(O)c2O)c(S(=O)(=O)N2CCOCC2)c1	-6.5	-9.4	1.3	48.0*	-23.5	27.4
O=C(COC(=O)Cc1ccc(F)cc1)NCc1ccco1	1.7	1.0	-0.3	33.9*	-37.2	-14.9
COc1cccc(C(C(=O)NC(C)(C)C)N(C(=O)CCC(=O)Nc2cc(C)on2)C(C)(C)C)c1OC (stereo unspecified)	1.2	-25.7	-0.2	91.0*	-5.5	3.8
O=C(CCCCCN1C(=O)c2cccc3cccc(c23)C1=O)NCCCO	11.7	-8.5	-2.5	31.6*	-22.2	-10.3
